The values that follow come from patent US20200407704, “FUSION PROTEINS AND METHODS FOR SITE-DIRECTED GENOME EDITING” (The Regents of the University of California, published 2020).

Experiment [1] has as its target T1, hADAR2d (ADAR2 deaminase domain, hADAR2-D WT) (Homo sapiens).
T1 chain: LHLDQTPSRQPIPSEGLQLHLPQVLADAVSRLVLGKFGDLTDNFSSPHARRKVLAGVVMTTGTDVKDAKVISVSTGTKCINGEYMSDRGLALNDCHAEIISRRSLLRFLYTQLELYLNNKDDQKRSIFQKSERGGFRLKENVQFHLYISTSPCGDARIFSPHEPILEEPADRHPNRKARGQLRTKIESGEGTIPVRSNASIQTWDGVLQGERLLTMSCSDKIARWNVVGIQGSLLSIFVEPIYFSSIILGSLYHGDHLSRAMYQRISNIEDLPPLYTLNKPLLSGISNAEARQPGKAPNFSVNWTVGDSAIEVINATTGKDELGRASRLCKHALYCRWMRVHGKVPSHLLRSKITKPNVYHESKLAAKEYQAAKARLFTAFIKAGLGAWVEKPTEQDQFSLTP
Kind of experiment: deamination rate, 300 nM enzyme. The conditions noted are these: tags: Ni-NTA purified (His10, TEV site); label: internal 32P. Here is the method: For the partially 2′-deoxy-modified substrates, the final reaction volume was 10 μL. The final enzyme concentration was 300 nM. The final RNA concentration was 10 nM. The final reaction solution contained 16 mM Tris-HCl, pH 7.4, 3.3% glycerol, 1.6 mM EDTA, 0.003% NP-40, 60 mM KCl, 7.1 mM NaCl, 0.5 mM DTT, 160 units/mL RNasin, and 1 μg/mL yeast tRNA. Reactions were quenched by adding 190 μL 95° C. nuclease-free water followed by incubation at 95° C. for 5 minutes. Deaminated products were purified by phenol-chloroform extraction and ethanol precipitation. The product-containing solution was lyophilized to dryness and suspended in 50 μL of 1×TE solution, followed by digestion with nuclease P1. The resulting 5′-mononucleotides were resolved by thin-layer chromatography (TLC, Macherey-Nagel) (22). The TLC was visualized by exposure to storage phosphor imaging plates (Molecular Dynamics) on a Typhoon phosphorimager (Molecular Dynamics) and quantified by volume integration using ImageQuant software (Molecular Dynamics). […] Statistical significance between groups was determined by t tests using QuickCalcs (GraphPad Software). hADAR2 wt deamination was carried out twice, deamination with other proteins was carried out in triplicate.

Experiment [2] deals with T1, hADAR2d (ADAR2 deaminase domain, …). Description: rate stated as similar to substrate b. The conditions noted are these: tags: Ni-NTA purified (His10, TEV site); label: internal 32P. Here is the method:
This reconstituted solution was heated to 65° C. for 5 minutes. After the solution was slowly cooled to room temperature, 1.5 μL of RNasin ([…]), 5 μL of 4 mM ATP, and 1 μL of T4 DNA ligase (400 U/μL) were added to the solution so that the final reaction volume was 20 μL . The reaction was incubated at 30° C. for 2 hours, then 2 μL of 40 μM trap DNA were added to the splint ligation reaction. The splint ligation products were purified as described above. Purified ³²P labeled top strand was hybridized with the corresponding bottom strand 24-nt oligonucleotide as described above. Deamination reactions were carried out as previously described (21) with the following modifications. For the partially 2′-deoxy-modified substrates, the final reaction volume was 10 μL. The final enzyme concentration was 300 nM. The final RNA concentration was 10 nM. The final reaction solution contained 16 mM Tris-HCl, pH 7.4, 3.3% glycerol, 1.6 mM EDTA, 0.003% NP-40, 60 mM KCl, 7.1 mM NaCl, 0.5 mM DTT, 160 units/mL RNasin, and 1 μg/mL yeast tRNA. Reactions were quenched by adding 190 μL 95° C. nuclease-free water followed by incubation at 95° C. for 5 minutes. […] The TLC was visualized by exposure to storage phosphor imaging plates (Molecular Dynamics) on a Typhoon phosphorimager (Molecular Dynamics) and quantified by volume integration using ImageQuant software (Molecular Dynamics). […]

B1: partially deoxy duplex (substrate b) (mixed)
RNA 1: GCUCGCGAUGCUAGAGGGCUCUGC
RNA 2: GCAGAGCCCCCCAGCAUCGCGAGC
modifications: 2'-deoxy at top UAGA and at bottom C opposite edited A
B1 showed a relative deamination rate in experiment [1] of around 15 fold slower than N1.

B2: partially deoxy duplex (substrate c) (mixed)
RNA 1: GCUCGCGAUGCUAGAGGGCUCUGC
RNA 2: GCAGAGCCCCCCAGCAUCGCGAGC
modifications: 2'-deoxy at top UAGA
Regarding B2, the binding signal in experiment [2] is around 15 fold slower than N1.
